# Records with an inconclusive call do not appear. Where a call stands in place of a potency, no number is given. A number with no mark means an inactive call. Activity calls are given as the source filed them. Calls come from the whole dose curve; as a rule, active = well fitted activation curve with a large enough effect in the signal ratio in the repeat runs (not every such curve was filed as active); inconclusive = weak or mixed curves; inactive = flat fitted curve, though single readings scatter; the % refers to the signal ratio. Peptide text beside a SMILES is read from it.
# Experiment: p53 small molecule agonists, cell-based qHTS assay (AID 1963582)
# Conditions: HCT-116 p53RE-bla reporter, beta-lactamase FRET ratio, 16 h; series mostly up to 66 µM
# Excerpt: National Center for Advancing Translational Sciences [NCATS]
# Division of Preclinical Innovation [DPI]
# U.S. Environmental Protection Agency [EPA]
# National Institutes of Environmental Health Sciences [NIEHS]
# National Toxicology Program [NTP]
# U.S. Food and Drug Administration [FDA]
# p53, a tumor suppressor protein, is activated following cellular insult, including DNA damage and other cellular stresses. The activation of p53 regulates cell fate by inducing DNA repair, cell cycle arrest, apoptosis, or cellular senescence. The activation of p53, therefore, is a good indicator of DNA damage and other cellular stresses. […] The activation of the reporter gene under culture conditions can be detected by fluorescence intensity. This cell line was used to screen the Tox21 10K compound library in a 1536-well plate format and to identify agonists that activate the p53 signaling pathway.
# Tox21 Assay Protocol Summary:
# The p53RE-bla cells were dispensed at 4,000 cells/5 ul/well in 1536-well black wall/clear bottom plates using a Multidrop dispenser. After the assay plates were incubated at a 37 C/5% CO2 incubator for 5 hours, 23 nL of compounds dissolved in DMSO, positive controls or DMSO only was transferred to the assay plate by a pin tool. The plates were incubated at 37 C for 16 hours. After 1 uL of LiveBLAzerTM B/G FRET substrate was added using a Flying Reagent Dispenser, the plates were incubated at room temperature for 2 hours, and fluorescence intensity was measured by an Envision plate reader.
# Potency is the fitted concentration of half-maximal effect.
SMILES,Potency,activation
CCCCCOC(=O)CCC,inactive,–
CCCCCCC/C=C/C=O,inactive,–
C/C=C(\C)C#N,inactive,–
CCN(CC)CCNC(=O)c1cc(S(C)(=O)=O)ccc1OC,inactive,–
NC(Cc1ccc(Cl)cc1)C(=O)O (stereo not given),–,-0.216% [at 0.249 µM]
Cc1ccccc1N1C(=O)c2cc(S(N)(=O)=O)c(Cl)cc2NC1C (stereo not given),inactive,–
OCCCCCCO,41.3 µM (active),–
CC(C)(O)C(=O)c1ccccc1,inactive,–
CCOc1ccccc1O,inactive,–
CCc1cccc(CC)c1,inactive,–
O=C(O)c1ccncc1,inactive,–
COc1cc(C(=O)NCCCCCC(=O)O)cc(OC)c1OC,inactive,–
Nc1[nH]c(=O)ncc1F,inactive,–
Brc1c2ccccc2cc2ccccc12,inactive,–
C[N+]1(C)CCCC(OC(=O)C(O)(c2ccccc2)c2ccccc2)C1 (stereo not given),inactive,–
CCCCCCCCCCCCCc1ccccc1,inactive,–
Cc1ccc(Cl)cc1Cl,inactive,–
O=C(C1CCCCC1)N1CC(=O)N2CCCc3ccccc3C2C1 (stereo not given),inactive,–
CCn1ccnc1CC1COc2ccccc2O1 (stereo not given),inactive,–
CCCCCCCC/C=C\CCCCCCCCN,inactive,–

SMILES,Potency,activation
CC(=O)N[C@@H](CO)C(=O)N[C@@H](CC(=O)O)C(=O)N[C@@H](CCCCN)C(=O)N1CCC[C@H]1C(=O)O (Ac-SDKP-OH),inactive,–
Cc1cc(O)c2c(c1)C(=O)c1cccc(O)c1C2=O,inactive,–
N#CC1(N)CCCCC1,inactive,–
O=C1OC(=O)C2C3C=CC(C3)C12 (stereo not given),inactive,–
CO[Si](CCCn1c(=O)n(CCC[Si](OC)(OC)OC)c(=O)n(CCC[Si](OC)(OC)OC)c1=O)(OC)OC,inactive,–
C/C=C(\C)C(=O)OCCC(C)CCC=C(C)C (stereo not given),inactive,–
CCCCCCCC1CCCC1=O (stereo not given),inactive,–
CCCC(=O)OCCC(C)C,inactive,–
Cc1c[nH]c2ccccc12,inactive,–
Cc1c(C)c2c(c(C)c1O)CC[C@@](C)(CCC[C@H](C)CCC[C@H](C)CCCC(C)C)O2,inactive,–
CCCCS(=O)(=O)N[C@@H](Cc1ccc(OCCCCC2CCNCC2)cc1)C(=O)O,inactive,–
BrC(Br)C(Br)Br,inactive,–
CCOc1nc(F)cc2nc(S(=O)(=O)Nc3c(Cl)cccc3C(=O)OC)nn12,inactive,–
COc1cc(C)ccc1O,inactive,–
Clc1cc(Cl)c(-c2c(Cl)c(Cl)cc(Cl)c2Cl)cc1Cl,inactive,–
CCN1CN(CC)CN(CC)C1,inactive,–
O=C(c1ccco1)N1CCNCC1,inactive,–
O=C(O)c1cccc(C(=O)O)n1,inactive,–
Cc1ccc(C)c(N)c1,inactive,–
CC(=O)OCC(=O)[C@@]1(OC(C)=O)[C@@H](C)C[C@H]2[C@@H]3C[C@H](F)C4=CC(=O)C=C[C@]4(C)[C@@]3(F)[C@@H](O)C[C@@]21C,inactive,–

# Reference: PubChem BioAssay (Tox21)
